# Test results taken from PMC7862700, “An all-to-all approach to the identification of sequence-specific readers for epigenetic DNA modifications on cytosine”.
# Experiments:
# Assay in all cases: DAPPL (digital affinity profiling via proximity ligation, sequencing); 10 mM Tris-HCl pH 7.5, 50 mM NaCl, 1 mM DTT, 4% glycerol, room temperature, 30 min; GST-TFs on glutathione beads, 16-mer random dsDNA library, 0.1% formaldehyde crosslink after washing; high values mean tight binding
# FEV = biological target: T1, FEV (Homo sapiens, UniProt Q99581 1-238); details: protein: recombinant; tags: N-terminal GST; dsDNA, one strand shown
# T1 sequence: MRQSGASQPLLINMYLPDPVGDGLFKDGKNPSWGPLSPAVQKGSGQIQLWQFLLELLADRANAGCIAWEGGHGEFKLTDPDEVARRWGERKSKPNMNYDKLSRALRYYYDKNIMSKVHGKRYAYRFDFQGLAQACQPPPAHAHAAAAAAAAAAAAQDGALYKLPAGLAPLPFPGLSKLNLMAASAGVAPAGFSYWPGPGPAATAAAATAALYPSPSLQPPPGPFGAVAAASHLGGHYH
# Method in brief: (§1)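 Each value of binding signal is a hexamer's read frequency for a factor divided by the same hexamer's frequency in the tag-only sample. Barcoded, bead-captured GST fusions of human transcription factors made in yeast were pooled with that sample and incubated with 200 nmole of a random double-stranded 16-mer DNA library in Tris/NaCl/DTT/glycerol buffer at room temperature for 30 min. Washing, 0.1% formaldehyde crosslinking, proximity ligation, PCR and Illumina NextSeq500 sequencing followed.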
# ETV5 = ETV5 (Homo sapiens, UniProt P41161 1-510); details: protein: recombinant; tags: N-terminal GST; dsDNA, one strand shown
# Method in brief: as §1
# HSF1 = HSF1 (Homo sapiens, UniProt Q00613 1-529); details: protein: recombinant; tags: N-terminal GST; chain copies: 3; dsDNA, one strand shown
# Method in brief: as §1
# SPIC = biological target: T2, SPIC (Homo sapiens, UniProt Q8N5J4 1-248); details: protein: recombinant; tags: N-terminal GST; dsDNA, one strand shown
# T2 sequence: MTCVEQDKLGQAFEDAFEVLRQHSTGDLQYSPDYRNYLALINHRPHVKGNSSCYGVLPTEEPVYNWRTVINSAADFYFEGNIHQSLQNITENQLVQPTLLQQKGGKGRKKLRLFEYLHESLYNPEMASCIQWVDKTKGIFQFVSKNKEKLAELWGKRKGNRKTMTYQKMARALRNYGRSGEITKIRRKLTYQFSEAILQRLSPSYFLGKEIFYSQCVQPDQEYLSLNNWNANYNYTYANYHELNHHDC
# Method in brief: as §1
# ELF4 = ELF4 (Homo sapiens, UniProt Q99607 1-663); details: protein: recombinant; tags: N-terminal GST; dsDNA, one strand shown
# Method in brief: as §1
# ELK4 = biological target: T3, ELK4 (Homo sapiens, UniProt P28324-2 1-405); details: protein: recombinant; tags: N-terminal GST; dsDNA, one strand shown
# T3 sequence: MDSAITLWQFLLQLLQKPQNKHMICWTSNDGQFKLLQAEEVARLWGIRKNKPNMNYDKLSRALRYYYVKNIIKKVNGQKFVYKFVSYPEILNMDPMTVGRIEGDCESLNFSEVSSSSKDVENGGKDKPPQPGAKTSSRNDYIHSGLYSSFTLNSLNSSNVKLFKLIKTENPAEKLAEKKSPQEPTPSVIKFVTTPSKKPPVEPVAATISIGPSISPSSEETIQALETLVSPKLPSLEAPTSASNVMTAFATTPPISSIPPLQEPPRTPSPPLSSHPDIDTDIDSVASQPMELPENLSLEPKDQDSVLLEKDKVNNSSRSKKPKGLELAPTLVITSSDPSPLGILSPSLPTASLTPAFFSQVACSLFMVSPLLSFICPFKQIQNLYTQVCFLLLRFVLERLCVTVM
# Method in brief: as §1
# ETV2 = biological target: T4, ETV2 (Homo sapiens, UniProt O00321 1-342); details: protein: recombinant; tags: N-terminal GST; dsDNA, one strand shown
# T4 sequence: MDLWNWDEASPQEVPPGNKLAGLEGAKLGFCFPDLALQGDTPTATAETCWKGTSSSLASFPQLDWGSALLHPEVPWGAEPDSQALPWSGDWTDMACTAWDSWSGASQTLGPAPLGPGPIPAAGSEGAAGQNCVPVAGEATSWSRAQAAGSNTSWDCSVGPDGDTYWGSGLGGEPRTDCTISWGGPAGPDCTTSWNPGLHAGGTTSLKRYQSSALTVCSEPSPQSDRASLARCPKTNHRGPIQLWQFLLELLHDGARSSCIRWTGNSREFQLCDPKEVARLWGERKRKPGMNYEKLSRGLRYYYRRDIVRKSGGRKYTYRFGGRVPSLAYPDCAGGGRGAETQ
# Method in brief: as §1
# ELF3 = biological target: T5, ELF3 (Homo sapiens, UniProt P78545 1-371); details: protein: recombinant; tags: N-terminal GST; dsDNA, one strand shown
# T5 sequence: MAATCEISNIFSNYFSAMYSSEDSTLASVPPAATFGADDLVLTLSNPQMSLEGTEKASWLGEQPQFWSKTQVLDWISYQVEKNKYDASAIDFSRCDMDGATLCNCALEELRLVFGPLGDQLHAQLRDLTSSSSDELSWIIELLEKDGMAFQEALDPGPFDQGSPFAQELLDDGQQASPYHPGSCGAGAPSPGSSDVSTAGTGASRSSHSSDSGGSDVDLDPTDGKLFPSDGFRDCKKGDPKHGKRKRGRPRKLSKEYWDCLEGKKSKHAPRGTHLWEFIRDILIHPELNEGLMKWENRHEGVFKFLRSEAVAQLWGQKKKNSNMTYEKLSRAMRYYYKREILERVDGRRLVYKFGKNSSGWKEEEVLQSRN
# Method in brief: as §1
# CRX = CRX (Homo sapiens, UniProt O43186 1-299); details: protein: recombinant; tags: N-terminal GST; dsDNA, one strand shown
# Method in brief: as §1
# ETV5, sequence (P41161 whole entry): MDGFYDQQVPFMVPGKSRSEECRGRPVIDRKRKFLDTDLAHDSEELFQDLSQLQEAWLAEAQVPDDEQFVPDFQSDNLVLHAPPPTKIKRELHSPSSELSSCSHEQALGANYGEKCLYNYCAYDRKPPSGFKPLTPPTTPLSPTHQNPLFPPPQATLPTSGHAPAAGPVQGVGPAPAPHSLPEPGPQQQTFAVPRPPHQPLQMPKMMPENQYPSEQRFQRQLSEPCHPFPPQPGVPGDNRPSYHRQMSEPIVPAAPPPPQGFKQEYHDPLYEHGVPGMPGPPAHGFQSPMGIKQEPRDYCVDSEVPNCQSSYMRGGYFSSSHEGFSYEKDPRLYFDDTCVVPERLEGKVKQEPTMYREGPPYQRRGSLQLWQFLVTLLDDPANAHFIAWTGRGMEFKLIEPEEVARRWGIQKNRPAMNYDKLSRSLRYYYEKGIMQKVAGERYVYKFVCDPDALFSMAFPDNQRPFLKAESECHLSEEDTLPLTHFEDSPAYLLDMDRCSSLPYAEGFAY
# CRX, sequence (O43186 whole entry): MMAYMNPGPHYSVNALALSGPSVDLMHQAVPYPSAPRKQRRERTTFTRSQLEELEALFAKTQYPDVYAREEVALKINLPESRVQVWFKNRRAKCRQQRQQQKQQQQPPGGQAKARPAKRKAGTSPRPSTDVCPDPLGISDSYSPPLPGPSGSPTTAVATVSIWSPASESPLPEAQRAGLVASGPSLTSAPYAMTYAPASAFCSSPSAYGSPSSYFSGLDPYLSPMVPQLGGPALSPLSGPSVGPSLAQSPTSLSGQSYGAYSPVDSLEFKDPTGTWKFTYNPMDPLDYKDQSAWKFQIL
# HSF1, sequence (Q00613 whole entry): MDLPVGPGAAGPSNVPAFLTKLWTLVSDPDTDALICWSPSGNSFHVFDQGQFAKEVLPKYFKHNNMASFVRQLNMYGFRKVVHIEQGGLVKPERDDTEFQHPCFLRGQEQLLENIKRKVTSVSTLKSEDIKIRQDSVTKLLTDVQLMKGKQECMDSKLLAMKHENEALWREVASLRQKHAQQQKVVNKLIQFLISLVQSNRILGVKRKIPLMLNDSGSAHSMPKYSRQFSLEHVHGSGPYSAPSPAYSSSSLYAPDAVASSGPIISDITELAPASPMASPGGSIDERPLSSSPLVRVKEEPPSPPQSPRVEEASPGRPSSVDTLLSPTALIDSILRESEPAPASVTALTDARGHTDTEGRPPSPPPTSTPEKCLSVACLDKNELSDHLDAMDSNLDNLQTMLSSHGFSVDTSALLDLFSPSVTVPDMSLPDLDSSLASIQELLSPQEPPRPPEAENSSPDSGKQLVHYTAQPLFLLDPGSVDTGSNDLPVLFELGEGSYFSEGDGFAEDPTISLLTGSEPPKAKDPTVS
# ELF4, sequence (Q99607 whole entry): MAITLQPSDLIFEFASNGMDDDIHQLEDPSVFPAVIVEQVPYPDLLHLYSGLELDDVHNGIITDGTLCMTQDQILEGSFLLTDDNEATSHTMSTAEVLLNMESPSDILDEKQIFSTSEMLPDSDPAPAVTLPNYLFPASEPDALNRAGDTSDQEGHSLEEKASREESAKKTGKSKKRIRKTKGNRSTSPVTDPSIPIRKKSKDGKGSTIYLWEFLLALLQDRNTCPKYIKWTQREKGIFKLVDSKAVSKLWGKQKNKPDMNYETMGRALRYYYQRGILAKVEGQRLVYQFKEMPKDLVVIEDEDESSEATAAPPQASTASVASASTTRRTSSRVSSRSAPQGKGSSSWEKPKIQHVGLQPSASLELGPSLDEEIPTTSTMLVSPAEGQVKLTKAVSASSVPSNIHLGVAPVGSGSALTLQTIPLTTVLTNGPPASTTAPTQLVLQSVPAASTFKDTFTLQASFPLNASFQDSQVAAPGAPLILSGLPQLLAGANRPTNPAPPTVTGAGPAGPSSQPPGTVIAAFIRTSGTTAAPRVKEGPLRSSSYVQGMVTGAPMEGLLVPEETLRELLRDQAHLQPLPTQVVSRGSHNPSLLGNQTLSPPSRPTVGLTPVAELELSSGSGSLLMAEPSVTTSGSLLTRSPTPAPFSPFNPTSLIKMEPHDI
sequence,measurement,setting,value
ATTGGT,binding signal,FEV,"1.21 fold enrichment (6-mer frequency, TF over GST control)"
same,binding signal,ETV5,"1.29 fold enrichment (6-mer frequency, TF over GST control)"
same,binding signal,HSF1,"1.12 fold enrichment (6-mer frequency, TF over GST control)"
same,binding signal,SPIC,"1.24 fold enrichment (6-mer frequency, TF over GST control)"
same,binding signal,ELF4,"1.27 fold enrichment (6-mer frequency, TF over GST control)"
same,binding signal,ELK4,"1.19 fold enrichment (6-mer frequency, TF over GST control)"
same,binding signal,ETV2,"1.01 fold enrichment (6-mer frequency, TF over GST control)"
same,binding signal,ELF3,"1.14 fold enrichment (6-mer frequency, TF over GST control)"
same,binding signal,CRX,"1.2 fold enrichment (6-mer frequency, TF over GST control)"
